Sampled rows, rich in hits. Any-hit rate of the full collection: about 3.3%.
BoNT F protease = BoNT F light chain protease inhibition. Multiplex microsphere protease cleavage assay, flow cytometry. inhibition, % at 10 µM. actives 0.22% (n = 360,000). AID 588497; in the data active means inhibition above about 35%, passing the limit was not always enough; inconclusive means no clear call, values can overlap the other calls; further: plate controls were buffer without enzyme for full effect and enzyme alone for no effect
BoNT-A LC inh2 = inhibitors of Botulinum neurotoxin A light chain protease. actives 0.17% (n = 360,000). AID 588499. multiplex microsphere protease substrate cleavage, flow cytometry. inhibition, % at 10 µM; further: plate controls were buffer without enzyme for full effect and enzyme alone for no effect
Anthrax LF inh2 = inhibitors of Bacillus anthracis lethal factor protease; P15917; multiplex microsphere protease cleavage assay, LF; inhibition, % at 10 µM; actives 0.12% (n = 360,000); further: plate controls were buffer without enzyme for full effect and enzyme alone for no effect
Target sequence (P15917 whole entry, looked up): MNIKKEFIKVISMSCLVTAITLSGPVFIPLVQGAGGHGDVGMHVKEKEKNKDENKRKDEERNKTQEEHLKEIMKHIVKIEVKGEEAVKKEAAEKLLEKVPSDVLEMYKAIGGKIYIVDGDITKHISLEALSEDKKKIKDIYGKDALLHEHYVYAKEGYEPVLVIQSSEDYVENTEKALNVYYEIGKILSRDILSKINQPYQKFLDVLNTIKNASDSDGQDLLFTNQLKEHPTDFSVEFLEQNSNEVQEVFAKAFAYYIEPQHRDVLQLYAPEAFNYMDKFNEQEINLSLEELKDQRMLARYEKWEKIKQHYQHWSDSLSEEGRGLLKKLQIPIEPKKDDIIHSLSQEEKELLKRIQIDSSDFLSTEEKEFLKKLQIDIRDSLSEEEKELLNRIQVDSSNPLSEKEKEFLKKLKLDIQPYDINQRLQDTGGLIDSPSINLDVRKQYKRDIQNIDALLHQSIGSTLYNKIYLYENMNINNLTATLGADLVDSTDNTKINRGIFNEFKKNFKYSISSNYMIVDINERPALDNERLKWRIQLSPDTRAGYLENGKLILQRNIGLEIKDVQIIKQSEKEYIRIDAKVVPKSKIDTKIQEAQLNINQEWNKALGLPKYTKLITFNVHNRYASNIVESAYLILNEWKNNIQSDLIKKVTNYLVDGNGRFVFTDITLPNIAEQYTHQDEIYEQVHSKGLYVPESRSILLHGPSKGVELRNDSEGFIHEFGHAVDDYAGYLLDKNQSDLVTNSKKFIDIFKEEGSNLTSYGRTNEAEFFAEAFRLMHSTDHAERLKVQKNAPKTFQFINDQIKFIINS
Autofluor counter = compound fluorescence in toxin protease inhibitor counterscreen; compound autofluorescence counterscreen, microsphere flow cytometry; active compounds read high; fluorescence intensity (test concentration not listed); actives 3.1% (n = 360,000); AID 624483; in the data active means fluorescence intensity above about 16000; inconclusive means no clear call, values can overlap the other calls
PriA SSB inh = blocks PriA binding to SSB C-terminal tail; AlphaScreen SSBct-PriA binding, biotinylated peptide; inhibition, % at 33 µM; actives 0.6% (n = 430,000); in the data active means inhibition mostly above about 37%, no sharp cut-off; inactive means mostly below about 20%;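 further: plate controls were negative control peptide for no effect and reference peptide for full effect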
MazEF act = MazEF (E. coli) toxin RNase activation | P0AE70 | FAM/BHQ RNA-DNA oligo cleavage fluorescence, 5 h | activation, % at 20 µM | actives 0.32% (n = 350,000); in the data active means activation above about 50%
Starred values were filed as active, the others as inactive; u = inconclusive; x = not tested or not shown; + = active, no number. Unless noted, no stated cut-off is given here; in the data, active means inhibition above about 30%; inconclusive means no clear call, values can overlap the other calls; inactive means below that.

SMILES	BoNT F protease	BoNT-A LC inh2	Anthrax LF inh2	Autofluor counter	PriA SSB inh	MazEF act
c1ccc2c(c1)nnn2-c1ncnc2sc3c(c12)CCCC3	-3	-2	0	23314*	-27	-14
COc1ccc(CNc2cc(C)ccc2C)c(OC)c1OC	-7	0	-3	19482*	11	-4
CCOCCn1c(CC)nc2ccccc21	-10	-4	-2	3807	-3	4
Cc1nc(C(=O)N2CCC(n3c(=O)[nH]c4ccc(F)cc4c3=O)CC2)cs1	x	x	x	x	-10	x
CCCCn1c(NS(=O)(=O)c2ccc(Cl)cc2)c(C(=O)OCC)c2nc3ccccc3nc21	x	x	x	x	68*	x
COC(=O)C1CC(Oc2ccccc2F)CN1C(=O)c1cc(Cl)ccc1OC (centres undefined)	x	x	x	x	1	x
O=C(NCCCN1CCN(c2ccccc2)CC1)c1ccc(F)c(F)c1	x	x	x	x	0	x
CCN1CCN(C(c2cccs2)C(C)NC(=O)c2ccccc2OC)CC1 (centres undefined)	-4	-1	2	4804	-6	0
Cc1ccc(CSC2=NCCN2S(=O)(=O)c2ccc(C)cc2)cc1	3	0	2	3649	x	-5
Cc1ccc(CNCC(O)(c2ccccc2)c2ccc(F)cc2)cc1 (centres undefined)	-18	-2	-10	10625	-13	3
CC1CCN(c2nc3nonc3nc2N2CCC(C)CC2)CC1	-2	u	-2	21212*	-1	0
CN(CC#CCNC(=O)c1ccc(Cl)cc1Cl)Cc1ccccc1	x	x	x	x	1	x
CCc1noc(C)c1C(=O)NCCc1ccc(OC)c(OC)c1	1	u	-2	24111*	-15	1
CC(C)CC(NC(=O)C(NC(=O)OC(C)(C)C)C(C)C)C(N)=O (centres undefined)	-1	0	-1	2189	6	10
C=CCn1c(Cc2csc(N)n2)nnc1SCC(=O)Nc1ccccc1C(F)(F)F	-3	-1	2	23049*	74*	3
O=C(Cn1cnc2ccccc21)N/N=C\c1ccc(Cl)cc1Cl	x	x	x	x	8	x
Oc1ccccc1C=NN=Cc1c(O)ccc2ccccc12	7	8	7	2774	-16	+
O=c1n(Cc2ccc(F)cc2Cl)nc2ccc(S(=O)(=O)N3CCSCC3)cn12	x	x	x	x	-15	x
CSc1nc2n(n1)C(c1cc(Br)ccc1F)C(C(=O)N(C)C)=C(C)N2 (centres undefined)	-4	-2	-6	20105*	-9	4
CCCCSCc1ccc(C(=O)O)o1	6	3	0	20913*	-6	3
COc1ccc(CCN2CC(O)=C(c3nc(C)cs3)C2=N)cc1OC	0	0	3	23439*	4	-14
O=C(NCCCn1nc(-c2ccccc2)ccc1=O)C1CC1	x	x	x	x	-26	x
CC(C)CC(C(=O)NCC1CCCO1)N(C(=O)Cn1nnc(-c2ccc(F)cc2)n1)c1cccc(C(F)(F)F)c1 (centres undefined)	-2	u	-1	23362*	-1	-8
O=c1c2ccccc2ncn1CCCOc1ccccc1[N+](=O)[O-]	8	5	-11	20774*	-4	1
CCOC(=O)C1CCN(Cc2cc(=O)oc3cc(C)cc(C)c23)CC1	x	x	x	x	-13	x
SMILES	BoNT F protease	BoNT-A LC inh2	Anthrax LF inh2	Autofluor counter	PriA SSB inh	MazEF act
Cc1cc(C)cc(OC(=O)CS(=O)c2ccc(C(F)(F)F)cc2[N+](=O)[O-])c1 (centres undefined)	5	-2	-10	10026	-2	2
CCCCCOC(=O)CCN1C(=O)/C(=C2\SC(=S)N(CCC(=O)OCCCCC)C2=O)SC1=S	21	40*	14	3092	-12	-12
O=C(Oc1ccc2c(c1)OCC2=O)c1ccc(Cl)cc1	u	u	6	4242	-7	-7
CCn1c(CSc2nc3ccccc3s2)nnc1SCC(=O)NCC(=O)OC	-1	0	-3	20468*	-8	-7
CCCc1[nH]nc2c1C1(C(=O)N(CC(N)=O)c3ccccc31)C(C(=O)OC)=C(N)O2 (centres undefined)	8	0	-2	2689	-5	-4
N#CCSCC(=O)Nc1ccc(Br)cc1	0	1	-3	15871	-6	-6
CCSc1nnc(NC(=O)c2ccccn2)s1	-1	-1	1	2279	86*	4
COC(=O)N1CCc2ccc(Br)cc2C1C(=O)NCc1ccccc1F (centres undefined)	x	x	x	x	-13	x
COc1nc(NN=Cc2ccccc2F)nc(N2CCCCC2)n1	x	x	x	x	-22	x
O=C(NN=Cc1ccc(F)cc1)c1ccc(Br)cc1	x	x	x	x	-11	x
CNC(=O)Cc1csc(NC(=O)Cn2cnc3ccccc32)n1	x	x	x	x	-4	x
O=C(NCc1ccc(F)cc1)c1cccc2c1C(=O)c1ccc(N3CCC(N4CCCCC4)CC3)cc1S2(=O)=O	-2	4	14	5563	x	-83
COc1ccccc1OCc1nnc(SCCN2CCOCC2)o1	-4	u	-2	22558*	-19	4
Cc1ccc(NC(=O)c2nnn(Cc3ccc(Cl)cc3)c2-n2cccc2)c(F)c1	x	x	x	x	-16	x
Cn1c(SCC(=O)N2CCN(c3ccccc3)CC2)nnc1-c1cc2ccccc2o1	-2	-3	-10	16756*	-24	-5
COc1ccc(CNC(=O)c2cc(-c3ccco3)on2)cc1	3	2	1	20809*	-17	-3
CCS(=O)(=O)c1cccc(C(=O)Nc2nnc(-c3ccc4c(c3)CCCC4)o2)c1	x	x	x	x	-20	x
Cc1c(NC(=S)NC(=O)Cc2ccccc2)cccc1C(=O)O	-1	u	-3	21800*	-8	0
Cc1cc(O[C@H]2CCN(C(=O)CCc3ccccc3C)C2)cc(=O)o1	x	x	x	x	-7	x
COc1ccc(-n2ccnc2SCC(=O)Nc2cccc3ccccc23)cc1	x	x	x	x	58*	x
COc1ccc(NC(=O)CN(C)S(=O)(=O)c2ccccc2)cc1	0	0	-4	20336*	-30	14
O=C(COC(=O)c1ccc(Br)o1)NCC1CCCO1 (centres undefined)	5	3	2	21346*	-4	-16
C/C=C/c1ccc(OCCCCN2C(=O)NC(C)(C)C2=O)c(OC)c1	-7	0	-4	10427	-5	-13
COc1ccc(CC(=O)Nc2c3c(nn2-c2cccc(C)c2C)CS(=O)(=O)C3)cc1	1	1	1	22126*	-9	-5
COC(=O)[C@H](C)NC(=O)NC(C)CCc1ccccc1 (some centres undefined)	2	2	1	21607*	-21	-9
COc1cccc(C(=O)Nc2cc(C)nn2-c2nc3c(cnn3-c3ccc(C)cc3)c(=O)[nH]2)c1OC	x	x	x	x	3	x
O=C(Cn1cnc2c(sc3ncccc32)c1=O)Nc1ccc(Br)cc1	x	x	x	x	-4	x
CCOC(=O)c1[nH]nc(C(=O)c2ccc(Br)cc2)c1O	4	4	-6	18245*	-7	-4
Fc1cccc(Cl)c1CSc1ncnc2c1oc1ccccc12	x	x	x	x	0	x

High-throughput results: PubChem BioAssay, several laboratories
